Test results from PubChem BioAssay AID624330 (Southern Research Specialized Biocontainment Screening …, 2012).
Hit rate of the full screen: of about 340,000 compounds, about 2,100 (0.62%) were called active.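 The calls were made as follows: active = first-screen hits whose inhibition reached a set limit at any dose in the follow-up dose series; inconclusive = inhibition above the set first-screen limit but never retested; inactive = the rest.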 Not all results are given here. Potency and affinity values are given separately.

molecular target: Rac GTPase-activating protein 1 (Homo sapiens) (UniProt Q9H0H5); assay: blockers of MgcRacGAP-driven Rac1 GTP hydrolysis – biochemical, ADP Hunter fluorescence, primary and confirmatory, confirmation (AID 624330); details: MgcRacGAP-stimulated Rac1 GTP hydrolysis, at 30 µM, active compounds read high, GST-tagged Rac1 F28L mutant substrate;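 also: fluorescence reports GDP produced by GAP-driven GTP hydrolysis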
Sequence (Q9H0H5 whole entry, looked up): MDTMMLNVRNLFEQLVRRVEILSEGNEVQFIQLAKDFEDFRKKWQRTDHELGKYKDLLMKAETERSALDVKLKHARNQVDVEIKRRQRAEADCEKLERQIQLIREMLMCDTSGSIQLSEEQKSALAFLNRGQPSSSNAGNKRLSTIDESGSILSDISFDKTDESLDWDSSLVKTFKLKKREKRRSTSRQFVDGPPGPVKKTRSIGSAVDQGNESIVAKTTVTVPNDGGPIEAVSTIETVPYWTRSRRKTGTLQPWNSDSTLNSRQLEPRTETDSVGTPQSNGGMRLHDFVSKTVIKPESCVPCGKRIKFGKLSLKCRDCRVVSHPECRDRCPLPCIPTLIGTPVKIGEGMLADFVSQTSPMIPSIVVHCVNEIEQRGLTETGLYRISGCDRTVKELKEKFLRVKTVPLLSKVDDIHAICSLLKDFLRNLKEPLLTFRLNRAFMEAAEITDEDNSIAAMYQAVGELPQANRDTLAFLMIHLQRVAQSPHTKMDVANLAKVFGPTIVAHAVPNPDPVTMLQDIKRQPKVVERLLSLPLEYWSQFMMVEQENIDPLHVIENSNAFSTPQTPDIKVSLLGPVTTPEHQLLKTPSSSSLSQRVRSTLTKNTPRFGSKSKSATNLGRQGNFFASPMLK

inhibition, inactive:
CCn1c(CNC(=O)c2ccco2)nnc1SCC(=O)c1ccccc1 13.1%
CCN(CC)S(=O)(=O)c1cccc(NC(=O)C(=O)c2c(-c3ccccc3)cc3ccccn23)c1 9%
O=C(/C=C/c1ccc(Cl)cc1)N1CCN(Cc2ccccc2)CC1 10.8%
CC(Oc1ccc(Br)cc1)C(=O)Nc1ccc(S(=O)(=O)Nc2nccs2)cc1 (configuration not stated) 3.41%
COc1ccc(/C=N/NC(=O)c2cc[n+]([O-])cc2)cc1 2.43%
COc1ccc(/C=N/NC(=O)c2cc[n+]([O-])cc2)cc1OC 1.48%
Cn1c(N/N=C\c2cccc(O)c2)cc(=O)n(C)c1=O 11.6%
COc1ccc(NS(=O)(=O)c2cccc(C(=O)NN=Cc3ccc(OC)c(O)c3)c2)cc1 22.5%
COc1cc(/C=N/Nc2ccccc2)ccc1O 13%
COc1cc(C=NCc2ccccc2)ccc1O 15.5%
COc1ccc(/C=N/Nc2cc(=O)n(C)c(=O)n2C)cc1OC 1.57%
COc1ccc(NS(=O)(=O)c2cccc(C(=O)N/N=C/c3ccc(O)cc3)c2)cc1 16.4%
Cc1ccc(C(=O)N2CCN(S(=O)(=O)c3ccc(C)c([N+](=O)[O-])c3)C2)cc1 6.42%
O=S(=O)(c1ccc(-c2csc(=Nc3ccccc3)n2CCCN2CCOCC2)cc1)N1CCOCC1 3.34%
CCCCCCCNC(=O)C1(CC2CC(c3ccc(Cl)cc3)=NO2)CCN(C(=O)Cc2ccc(F)cc2)CC1 (configuration not stated) 4.28%
Fc1ccc(CN2CCCN(Cc3nc(-c4ccc5c(c4)OCO5)no3)CC2)cc1 7.98%
CCCC(=O)Nc1ccc(C(=O)COC(=O)C2CC2)cc1 6.42%
Cc1cc(C)c(C(=O)N2CCCC(CNC(=O)C3(c4ccc(Cl)cc4)CC3)C2)c(=O)[nH]1 (configuration not stated) 6.3%
CNC(=O)c1ccc(CN(C)C(=O)c2cccc(S(=O)(=O)N3CCc4ccccc4C3)c2)cc1 15.5%
COc1ccc(/C=N/NC(=O)c2ccc(C)cc2)cc1CN1CCN(c2ccc(F)cc2)CC1 11.1%
COc1ccc(/C=N/NC(=O)c2cc3cc(OC)c(OC)cc3[nH]2)cc1 10.7%
O=C(N/N=C/c1ccc(F)cc1)c1cc[n+]([O-])cc1 2.39%
COc1ccc2[nH]c(C(=O)N/N=C/c3ccc(OC)c(O)c3)cc2c1 26.2%
COc1cc(C(=O)N/N=C/c2ccc3c(c2)c2ccccc2n3C)ccc1O 22.2%
COc1ccc(/C=N\NC(=O)c2cc(O)c(O)c(O)c2)cc1CN1CCN(c2ccc(F)cc2)CC1 -36.7%
COc1cc(/C=N/NC(=O)c2cc[n+]([O-])cc2)cc(OC)c1OC 7.29%
O=C(N/N=C/c1ccncc1)c1ccc(-n2cccc2)cc1 -9.21%
Cc1onc(-c2c(Cl)cccc2Cl)c1C(=O)N(C)Cc1ccccc1 12.4%
CC(=O)N1CCN(c2ccc(NC(=O)c3ccco3)cc2Cl)CC1 8.65%
Cc1sc2nc(SCC(=O)N3CCN(CCO)CC3)n(-c3ccccc3)c(=O)c2c1C 6.94%
CCC(Oc1cc(Cl)ccc1Cl)C(=O)NN1C(=O)C2C3CCC(C3=C(C)C)C2C1=O (configuration not stated) 4.3%
CCCCCCN1C[C@H](n2cc(COC(=O)c3ccccc3)nn2)[C@@H](O)C[C@@H]1c1ccc(C)cc1 2.5%
O=C(Nc1ccc(Cl)cc1)N[C@@H]1c2c(ccc3ccccc23)OC[C@@H]1CO -2.15%
COC(=O)c1c(-c2ccccc2)csc1NC1=NS(=O)(=O)c2ccccc21 -0.52%
COc1ccc(/C=N/NC(=O)c2ccc(CSc3nc(C)cc(C)n3)cc2)c(OC)c1OC 5.29%
COc1ccc(/C=N/NC(=O)C(=O)Nc2ccccn2)cc1OC 13.3%
C=CCOc1ccc(/C=N/NC(=O)C(=O)Nc2ccccn2)cc1OC -2.52%
COc1cc(OC)c(OC)cc1/C=N/NC(=O)c1ccc(CSc2nc(C)cc(C)n2)cc1 8.78%
COc1ccc(/C=N/NC(=O)c2[nH]nc3c2CCc2ccccc2-3)cc1OC 11.3%
COc1cc(/C=N/NC(=O)c2cccc(NC(=O)c3ccccc3Cl)c2)ccc1O 28.3%
COc1ccc(OC)c(/C=N/NC(=O)c2[nH]nc3c2CCc2ccccc2-3)c1 -0.52%
COc1ccccc1/C=N/NC(=O)c1cccc(NC(=O)c2ccccc2C)c1 6.03%
C[C@@H]1CN([C@@H](C)CO)C(=O)CCCn2cc(nn2)CO[C@H]1CN(C)S(=O)(=O)c1ccc(Oc2ccccc2)nc1 15.5%
C[C@@]12C(=O)Nc3cc(Cl)ccc3C(=O)N1[C@H]1c3cc(Br)ccc3OC[C@@H]1[C@@H]2c1ccccc1 11.9%
O=C(c1cc2nc(-c3ccc(F)cc3)cc(C(F)(F)F)n2n1)N1CCOCC1 10.3%
CCN1C(=O)[C@H]2[C@H]3CN=C(SCc4ccc(C(=O)OC)cc4)N3[C@@](CC)(C(=O)OC)[C@H]2C1=O 6.61%
O=C(Nc1ccc2nc(-c3cccnc3)[nH]c2c1)c1ccccc1F 5.15%
O=C(O)C1CC(c2ccc(F)cc2)=NO1 (configuration not stated) 1.2%
CC(C)[C@H](NC(=O)OCc1ccccc1)C(=O)OCC(=O)NC1CCCCC1 10.6%
Cc1nonc1CN(C)C(=O)CC1C(=O)NCCN1Cc1ccccc1F (configuration not stated) 2.81%
Cc1ccc(OCCn2cc(/C=N/NC(=O)c3ccncc3)c3ccccc32)cc1 -10.1%
CC(/C=C/c1ccc(O)cc1)=NNc1ccccc1 31.4%
CCN(CC)c1ccc(/C=N\NC(=O)c2cccc3cc[nH]c23)cc1 21.1%
CCN(CC)c1ccc(/C=N/NC(=O)c2c[nH]c3ccccc23)cc1 30.9%
COc1ccc(OCCn2cc(/C=N/NC(=O)c3ccncc3)c3ccccc32)cc1 4.18%
COc1cc(/C=N/Nc2ccc(C(=O)O)cc2)cc(OC)c1OC -9.42%
COc1ccc(/C=N/Nc2ccc(C(=O)O)cc2)cc1OC 12.8%
COc1cc(/C=C/C(=O)CC(=O)/C=C/c2ccc(O)c(OC)c2)ccc1O 27.8%
CN(C(=O)c1cccc(NC(=O)Cc2ccc(NC(=O)C3CCCN(S(=O)(=O)c4cccc([N+](=O)[O-])c4)C3)cc2)c1)C1CCCCC1 (configuration not stated) 3.08%
O=C(COc1ccc(Cl)cc1)NCc1nnc(SCC(=O)N2CCCc3ccccc32)o1 2.68%
COc1ccc(-c2nnc(NC(=O)Cc3ccccc3)o2)cc1 7.81%
COc1ccc(CN2CCOCCOCCOCC2)cc1 0.62%
C=CCn1c(=O)c2ccccc2n2c(SCC(=O)NCCc3ccccc3)nnc12 6.1%
CC(C)n1nc(C(=O)NCCc2ccc(S(N)(=O)=O)cc2)c2ccccc2c1=O 0.38%
COc1ccc(CN2C(=O)c3ccccc3C2=O)cc1C(=O)OCC(=O)NC1CCCCC1 7.94%
c1ccc2cc(CNCc3cccc4ccccc34)ccc2c1 13%
O=C(COC(=O)CN1CCSC1=O)Nc1ccc(F)cc1Cl 2.57%
O=C(NCC1COc2ccccc2O1)c1ccc(NC(=O)C2CCCO2)cc1 (configuration not stated) 10.6%
Cc1nnc(NC(=O)CCn2c(=O)oc3ccccc32)s1 4.88%
C=CCSc1ncccc1C(=O)NCCc1ccc(Cl)cc1 10.4%
O=C(N/N=C/c1ccccc1O)C1(O)c2ccccc2-c2ccccc21 8.51%
COc1ccc(/C=N/NC(=O)C2(O)c3ccccc3-c3ccccc32)cc1 6.06%
COc1ccccc1N(CC(=O)Nc1ccc(Cc2ccncc2)cc1)S(=O)(=O)c1ccccc1 0.87%
COc1ccc(C(=O)Nc2ccc3c(c2)n(C)c(=O)n3C)cc1OC 3.94%
CC1CCC(N2CCN(S(=O)(=O)Cc3ccccc3)CC2)CC1 (configuration not stated) 7.86%
CCS(=O)(=O)N1CCN(C2CCC(C)CC2)CC1 (configuration not stated) 17.9%
CCS(=O)(=O)N1CCN(C2Cc3ccccc3C2)CC1 13.9%
O=S(=O)(Cc1ccccc1)N1CCN(C2Cc3ccccc3C2)CC1 9.97%
Nc1cc2c(cc1Br)-c1ccccc1C2=NO 7.06%
COc1ccc(-c2nn(-c3ccccc3)cc2/C=N/Nc2ccc(Cl)c(C(=O)O)c2)cc1OC 13.5%
N#Cc1c(-c2ccccc2)nc(N2CCN(Cc3ccccc3)CC2)[nH]c1=O 0.49%
O=C(/C=C/c1cn(-c2ccccc2)nc1-c1cccnc1)NCCN1CCOCC1 11.7%
O=C(O)c1cc2ccc(O)cc2oc1=O 4.89%
O=c1oc2cc(O)ccc2cc1-c1ccccc1 15.9%
O=C(CCCc1nc2ccccc2s1)NC(c1ccccc1)c1ccccc1 6.29%
O=C(CN1N=C(c2ccccc2)CCC1=O)NCc1ccccc1 6.27%
COc1cc(CN(C)C(=O)C(=O)c2c[nH]c3ccccc23)ccc1O 8.17%
O=C(c1cc(-c2ccc(Cl)c(Cl)c2)on1)N1CCN(c2ccccc2)CC1 4.94%
COc1cc(NC(=O)c2cccs2)c(OC)cc1NC(=O)c1cccs1 4.2%
COc1ccc(NC(=O)c2cccs2)cc1 8.32%
COc1ccccc1NC(=O)c1cccs1 0.52%
COc1ccc(NC(=O)c2ccc(NC(=O)c3cccs3)cc2)cc1 2.51%
